From PubChem BioAssay AID652104 (National Center for Advancing Translational Sciences (NCATS), 2013)
Hit rate of the full screen: of about 410,000 compounds, about 7,200 (1.8%) were called active. Not shown: some 7% with an inconclusive outcome. Calls come from the whole dose curve; as a rule, active = well fitted activation curve with a large enough effect; inconclusive = small, poorly fitted or top-dose-only effect, or another doubt; inactive = no such curve, though single readings can be large or run the other way. The entries come from a sample that favours actives as a whole.

Test: qHTS of TDP-43 Inhibitors; note: nearly all actives have a fitted effect of over 50% in size; for growth rescue (activation): % of control where 0% means no effect
Details: TDP-43 expressing yeast growth rescue, BacTiter-Glo, 24 h; series mostly up to 46.1 µM; growth rescue (activation): at the top concentration
From the text: The goal of this project is to identify new chemical probes capable of reversing the toxicity associated with TDP-43 which is associated with frontotemporal lobar degeneration and amyotrophic lateral sclerosis. These compounds will provide a complementary approach to deciphering the tangled mechanisms of toxicity and protection that we have uncovered through genome-wide genetic screens and are beginning to uncover in a large-scale proteomics analysis with mass spectroscopy.
To this end, a miniaturized assay was developed to be screened against the Molecular Libraries Small Molecule Repository (MLSMR) to discover TDP-43 inhibitors. Please note that in the set-up this yeast-based assay compounds that inhibit as TDP-43, have a read-out as activators.
NIH Chemical Genomics Center [NCGC]
NIH Molecular Libraries Probe Centers Network [MLPCN]
Assay Submitter (PI): Susan Lindquist, Whitehead Institute/MIT
Dispense 2.5 microL yeast galactose medium per 1536-well plate, pin compound, dispense 2.5 microL TDP-43 expressing yeast in galactose medium at OD600=0.02 (pregrown in raffinose medium to mid-log phase) per well, incubate for 24 hr at 30 deg C, and cell growth will be measured using 5 microL of Bactiter/Glo reagent to entire plate and read using Luminescence Protocol in ViewLux.
Potency is the fitted concentration of half-maximal effect.

Potency, active:
Cc1ccc2c(N)c(C(=O)c3ccccc3)sc2n1 14.1 µM, Clc1ccc(CSc2nncn3c2cc2occc23)cc1 25.1 µM, O=C(Nc1ccccc1C(F)(F)F)c1cc(-c2ccc(O)cc2)on1 12.6 µM, Cc1ccccc1-n1nnnc1SCCCC(=O)c1ccc(F)cc1 35.5 µM, O=C(CSc1nc(-c2cccc(F)c2)[nH]c1-c1ccccc1)Nc1ccc2c(c1)OCO2 20 µM, CCCCCC(O)c1cccc(OCc2ccc3ccccc3n2)c1 (stereo not given) 12.6 µM, O=C(CO/N=C/c1ccccc1O)NNC(=O)c1ccccc1Cl 3.16 µM, COc1ccc(Nc2ncc3c(n2)CCN(C(=O)OC(C)(C)C)C3)cc1 14.1 µM, Cc1cc(C=O)c(C)n1-c1ccc(NC2CCCCC2)c([N+](=O)[O-])c1 35.5 µM, CC1(C(=O)NCc2ccc(F)c(F)c2)Cc2c(-c3ccc4c(c3)OCO4)ccnc2O1 (stereo not given) 35.5 µM, O=C(CSc1ccc(-c2ccccn2)nn1)Nc1ccccc1 28.2 µM, O=C(COc1ccc(F)cc1Br)NCC1COc2ccccc2O1 (stereo not given) 22.4 µM, Cc1ccc(Nc2c(-c3ccc(Cl)cc3)nc3sccn23)c(C)c1 25.1 µM, CC(C)Sc1ncnc2c1cnn2-c1ccccc1 12.6 µM, Brc1ccc(Nc2c3c(nc4ncnn24)CCC3)cc1 12.6 µM, CCc1cc2c(NC3CCCC3)ncnc2s1 12.6 µM, O=C1NC(c2cc3c(cc2Cl)OCO3)Oc2ccccc21 (stereo not given) 22.4 µM, O=C(c1c(F)cccc1Cl)N1CCN(S(=O)(=O)c2ccc3c(c2)OCCCO3)CC1 14.1 µM, CSCc1cc(N2CCOCC2)nc(SCc2ccc(Cl)cc2Cl)n1 22.4 µM

Growth rescue (activation), inactive:
CC1CCN(c2ccc(S(=O)(=O)Nc3cc(C(=O)O)cc(C(=O)O)c3)cc2[N+](=O)[O-])CC1 -26.1%, NC(=O)C1CCN(C(=O)c2ccc(F)c(S(=O)(=O)N3CCOCC3)c2)CC1 -2.43%, Cc1cc(C)cc(OCC(=O)Nc2c(C(=O)c3ccccc3)oc3ccccc23)c1 0%, COc1ccc(CCNC(=O)c2ccc(-n3c(C)cc4c3CCCC4)cc2)cc1OC 0.348%, CC1CCN(S(=O)(=O)c2ccc3c(ccn3CCC(=O)NCc3ccc(N(C)C)cc3)c2)CC1 10.3%, CC1CCC2(CC1)N=C(c1ccccc1)C(=O)N2CC(=O)Nc1ccc(F)c(Cl)c1 (stereo not given) 15.2%, Cc1n[nH]c(C)c1S(=O)(=O)N1CCCC(C(=O)NCC2COc3ccccc3O2)C1 (stereo not given) -1.06%, Cc1ccc(Cl)cc1NC(=O)NC1COc2ccccc2C1 (stereo not given) 9.24%, OC(COCC1COc2ccccc2O1)CN1CCN(c2ccc(F)cc2)CC1 (stereo not given) -0.0818%, CC1COc2ccccc2N1S(=O)(=O)c1ccccc1 (stereo not given) 10.5%, COc1ccccc1Nc1c2c(nc3ccc(NC(=O)/C=C/c4cc(OC)c(OC)c(OC)c4)cc13)CCCC2 4.53%, CCc1ccc(NC(=O)C2CCCN2S(=O)(=O)c2ccc3nc(-c4ccccc4)[nH]c3c2)cc1 (stereo not given) 5.07%, C=Cc1ccc(Cn2c(C(=O)OC)cc3sc(C)cc32)cc1 2.65%, CCN1CCN(c2ncc3c(n2)CC(c2ccccc2O)CC3=O)CC1 (stereo not given) 6.42%, Cc1ccc(-n2c3nc(=O)[nH]c(=O)c-3cc3c(Cl)cccc32)cc1 -6.07%, Cc1ccc(CNC(=O)c2c(O)nc3c(C)cccn3c2=O)cc1 -15.7%, CCOc1cc(C(=O)Nc2nnc3n2CCS3)cc(OCC)c1OCC 29.6%, Cc1ccccc1NC(=O)Cn1c(=O)n(CCCCC(=O)NCc2ccccc2Cl)c(=O)c2ccccc21 3.55%, Cc1ccc(C)c(NC(=O)Cn2ccn(-c3ccc(F)cc3)c(=O)c2=O)c1 8.45%, COc1ccccc1-c1cc(C(F)(F)F)nc(S(=O)(=O)CCCC(=O)Nc2cc(C)ccc2O)n1 6.95%, CSc1ccccc1NC(=O)CCS(=O)(=O)c1nc(-c2cccs2)cc(C(F)(F)F)n1 21.7%, CCOC(=O)c1ccc(NC(=O)c2ncn(-c3ccccc3)n2)cc1 22.4%, Cc1cccc(N2CCN(C(=O)c3ccc(Nc4nc5ccccc5n5nnnc45)cc3)CC2)c1C 14.8%, CN1c2ccc(C=O)c3c(C=O)ccc(c23)N(C)C1(C)C 27.6%, CCOc1ccc(OCC)c(Nc2nc3ccccc3n3nnnc23)c1 22.7%, COc1ccc(CN2CCCC(CNC(=O)c3ccc(F)cc3)C2)cc1OC (stereo not given) -11.7% [at 0.397 µM], O=C(COC(=O)COc1cccc(F)c1)NCC1CCCCC1 -6.18%, CCC(=O)c1cc(F)ccc1OCC(=O)Nc1ccc2c(c1)OCCO2 12.9%, CCC(=O)N1CCc2cc(S(=O)(=O)NC(C(=O)Nc3ccc(C(C)=O)cc3)C(C)C)ccc21 (stereo not given) 10.8%, CC(=O)Nc1ccc(NC(=O)CSc2nnnn2-c2ccccc2F)cc1 0%, CCn1nnnc1SCC(=O)c1ccc(C)cc1C 6.07%, COc1ccc(CNC(=O)CSCc2nc(-c3ccccc3F)oc2C)cc1 16.5%, Cc1c(Br)ccc(NC(=O)COc2ccccc2C(N)=O)c1C 10.9% [at 9.22 µM], Cc1cc(C)cc(Nc2ncnc3onc(-c4ccc(F)cc4)c23)c1 21.2%, COc1ccccc1N1CCN(CCCCOc2ccc(F)cc2)CC1 1.12%, COc1ccccc1N1CCN(c2ccc([N+](=O)[O-])nc2)CC1 27.6%, COC(=O)c1cnc(N2CCN(c3ccccc3OC)CC2)c2ccccc12 15.4%, COc1ccccc1N1CCN(c2ncnc3onc(-c4cccc(Cl)c4)c23)CC1 17.6%, CN(Cc1ccccc1)c1ccc(-c2nc(-c3ccccc3)no2)cc1[N+](=O)[O-] -8.76%, CCOc1ccc(OCC)c(NC(=O)c2c(C)nn(-c3ccccc3)c2-n2cccc2)c1 12.9%, O=C(Nc1ccc(Br)cc1)c1cc2nc(-c3ccccc3)cc(-c3ccccc3)n2n1 10.6%, Cc1ccc2c(c1)N(C(=O)CCC(=O)NCc1ccccc1F)CC(C)O2 (stereo not given) -10.1%, Cc1ccc2c(=O)cc(C(=O)Nc3sc4c(c3C(=O)NCc3cccnc3)CCCC4)oc2c1 15.4%, O=C(CSc1nccn1C1CCCC1)Nc1cc(C(F)(F)F)ccc1Cl 25.6%, COC(=O)c1ccccc1NC(=O)CSc1n[nH]c(-c2ccncc2)n1 -12.9%, CCOC(=O)c1cnc(SCC(=O)Nc2cccc(OC)c2)nc1N -2.32%, Cc1nc(SCC(=O)Nc2ccc(C(=O)O)cc2)n[nH]1 5.36%, O=C(Nc1ccc(C(=O)OCc2cc(=O)n3nc(C4CC4)sc3n2)cc1)c1ccc(F)cc1 11%, CCCCNC(=O)c1ccc2c(c1)NC(=O)C(C(C)C)N2 (stereo not given) 10.5%, CCc1ccccc1N1CC(c2nc3ccccc3n2CCCCOc2ccccc2)CC1=O (stereo not given) 11.4%, CCOC(=O)c1c(S(=O)(=O)N2CCCC(C(=O)NCc3cccc(C)c3)C2)c(C)n(C)c1C (stereo not given) 6.82%, COc1ccccc1C1C(C(=O)N2CCCCC2)=C(C)Nc2nc3ccccc3n21 (stereo not given) 15.8%, COc1ccc(Cn2ccnc2SCC(=O)Nc2ccc3c(c2)OCO3)cc1 31.9%, CC(=O)c1ccc(N2CCN(CC(=O)Nc3ccccc3N3CCOCC3)CC2)cc1 -6.9% [at 9.22 µM], CCC1=Nc2cc(C(=O)NCCCOC(C)C)ccc2Sc2ccc(C)cc21 14.6%, CC(C)c1ccc(Cn2c(COc3ccccc3)nc3ccccc32)cc1 -4.54%, Cc1ccc(C(=O)Oc2ccc(C(=S)N3CCOCC3)cc2)cc1 26%, Cc1ccc(C(=O)N2CCc3cc(CNC(=O)c4ccc(Br)cc4)ccc32)cc1 -9.12%, O=C(CCNC(=O)c1ccc(Cl)cc1)NC1CCCc2ccccc21 (stereo not given) 15.6%, O=C1CC(c2ccc(F)cc2F)c2cc3c(cc2N1)OCO3 (stereo not given) -4.38%, Cc1ccc(-c2cnc(C3CC3)o2)cc1S(=O)(=O)Nc1cccc(C)c1C 17%, COc1ccc(NC(=O)C(=O)NCc2ccco2)cc1 19%, O=C(NCCCc1ccccc1)c1ccc2c(c1)sc1nc(-c3ccc(F)cc3)cn12 1.87%, Cc1cccc(-n2c(SCC(N)=O)nc3c(oc4ccccc43)c2=O)c1 26.1%, CCOC(=O)c1c(C)[nH]c(CCC(=O)NCCCN2CCN(c3cccc(Cl)c3)CC2)c1C 13.5%, CCOC(=O)c1cc2occc2n1CC(=O)N1CCN(C(=O)c2ccco2)CC1 -23.7%, CCOC(=O)c1c(C)[nH]c(C)c1S(=O)(=O)NCC(=O)NCc1cccc(C)c1 -15.8%, O=C(NCC1CCCO1)c1cc2c([nH]c3ccccc32)c(-c2ccc(F)cc2)n1 (stereo not given) 0%, Cc1ccc(-c2cn3c(n2)sc2cc(C(=O)NCc4cccs4)ccc23)c(C)c1 -0.34% [at 9.22 µM], Cc1ccc2nc(COc3ccc(NC(=O)COc4ccccc4F)cc3)cc(=O)n2c1 -13.1%, COC(=O)c1sc2ncccc2c1-n1c(C)ccc1C 22.8%, O=C(N/N=C\C1CC=CCC1)c1ccc(Br)o1 (stereo not given) 11.6%, COc1ccccc1CNC(=O)Cn1nc(C)c2nn(-c3ccc(Cl)cc3)c(C)c2c1=O 6.06%, CC(=O)Nc1ccc2nc(SCCOc3cc(C)cc(C)c3)sc2c1 -5.36%, CC(C)c1ccc(NS(=O)(=O)c2ccc3[nH]cc(C(=O)NC4CCCC4)c(=O)c3c2)cc1 0%, COc1cc(NC(=O)CN2CCN(S(=O)(=O)c3ccc(Br)cc3)CC2)cc(OC)c1 -18.8%, CCOc1ccc(NC(=O)c2ccc(CSc3nnnn3C)cc2)cc1 -9.01%, CC(=O)c1ccc(S(=O)(=O)NCCC(=O)N2CCN(c3ccccn3)CC2)cc1 13.3%, CCc1ccccc1NC(=O)c1sc2nc3c(cc2c1N)CN(Cc1ccccc1)CC3 21%, CC1CCc2c(nc3ncnn3c2Nc2ccc(OC(F)(F)F)cc2)C1 (stereo not given) -0.0857%, CC(O)c1nc2ccccc2n1Cc1ccc([N+](=O)[O-])cc1 (stereo not given) 5.24%
